# Experimental data published in PubChem BioAssay (Tox21).
# Results filed as inconclusive are left out. Where a call stands in place of a potency, no number is given. Where a structure was tested more than once in an assay, its records may differ in their call. Active and inactive are the calls of the source. Calls come from the whole dose curve.
# Biological target: Retinoic acid receptor RXR-alpha (Homo sapiens) (UniProt P19793)
# Test: qHTS assay to identify small molecule agonists of the RXR signaling pathway (AID 1159527); note: nearly all actives have a fitted effect of over 35% in size
# Conditions: HEK293T RXRa-UAS-bla, beta-lactamase ratio, 16 h; series mostly up to 76.8 µM
# Summary of the method: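 Agonist-mode beta-lactamase reporter assay: HEK 293T RXR-alpha-UAS-bla cells treated 16 hr at 37 C with compounds, 9-cis retinoic acid as positive control. LiveBLAzer FRET substrate, 405 nm excitation, 460/530 nm emission.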
# Potency is the fitted concentration of half-maximal effect.
# Chain of Retinoic acid receptor RXR-alpha (Homo sapiens) (P19793 whole entry, looked up): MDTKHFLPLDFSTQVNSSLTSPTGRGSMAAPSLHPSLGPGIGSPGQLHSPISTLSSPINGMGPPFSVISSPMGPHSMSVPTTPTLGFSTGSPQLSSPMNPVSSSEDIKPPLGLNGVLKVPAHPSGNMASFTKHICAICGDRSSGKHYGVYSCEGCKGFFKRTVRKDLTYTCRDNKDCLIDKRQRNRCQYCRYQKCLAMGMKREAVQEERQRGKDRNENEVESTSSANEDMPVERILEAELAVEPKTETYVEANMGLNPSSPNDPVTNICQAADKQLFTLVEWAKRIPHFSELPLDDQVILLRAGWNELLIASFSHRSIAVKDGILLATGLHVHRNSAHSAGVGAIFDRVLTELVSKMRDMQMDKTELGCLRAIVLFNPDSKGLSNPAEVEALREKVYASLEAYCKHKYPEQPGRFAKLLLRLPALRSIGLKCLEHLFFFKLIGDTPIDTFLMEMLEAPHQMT
row,Compound,Potency
1,C1N2CN3CN1CN(C2)C3,inactive
2,CC(=O)NS(=O)(=O)c1ccc(N)cc1,inactive
3,CNC[C@H](O)c1cccc(O)c1,inactive
4,O=S(=O)(O)c1ccc2cc(O)ccc2c1,inactive
5,Cc1ccc(O)cc1,inactive
6,Cn1c(=O)c2[nH]cnc2n(C)c1=O,13.8 µM (active) and inactive
7,COc1c2occc2cc2ccc(=O)oc12,inactive
8,Oc1ccc(/C=C/c2cc(O)cc(O)c2)cc1,inactive
9,CC(=O)Nc1nnc(S(N)(=O)=O)s1,inactive
10,Nc1ccn([C@H]2CC[C@@H](CO)O2)c(=O)n1,inactive
11,Nc1ccc(O)c(C(=O)O)c1,inactive
12,CCCCC(CC)COC(=O)/C=C/c1ccc(OC)cc1 (stereo unspecified),inactive
13,Nc1ccc(S(=O)(=O)Nc2nccs2)cc1,19.6 µM (active) and inactive
14,Cc1ccc(S(=O)(=O)NC(=O)NN2CCCCCC2)cc1,inactive
15,NC(=O)c1ccccc1O,inactive
16,CC(C)(Oc1ccc(C2CC2(Cl)Cl)cc1)C(=O)O (stereo unspecified),inactive
17,CC(O)C(=O)O (stereo unspecified),inactive
18,CCCCC1C(=O)N(c2ccccc2)N(c2ccccc2)C1=O,inactive
19,CCC1(c2ccccc2)C(=O)NCNC1=O,inactive
20,COc1ccc2[nH]cc(CCNC(C)=O)c2c1,inactive
21,CC(O)CN(CCN(CC(C)O)CC(C)O)CC(C)O (stereo unspecified),inactive
22,CCCN(CCC)S(=O)(=O)c1ccc(C(=O)O)cc1,inactive
23,NC(=O)c1cnccn1,inactive
24,O=C(O)CCCCCCCC(=O)O,inactive
25,Cc1cc(=O)n(-c2ccccc2)n1C,inactive
26,Nc1ccc(S(=O)(=O)c2ccc(N)cc2)cc1,inactive
